Only a selection was taken, and hits are over-represented in it overall.
DUX4 txn inh: inhibitors of DUX4-driven ZSCAN4 reporter expression, primary screen, 293T cells, Gaussia and Italica luciferase. 293T-iDUX4 ZSCAN4-Gaussia luciferase reporter, 24 h; stronger effect = lower value. activity change, negative = inhibition, % (concentration not given with the values). hit rate 0.8% among 37,000. AID 1224904, 2016;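 active = mean inhibition of at least 10% in the main channel, exceeding the control channel by a set limit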;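 also: 0% = median of neutral control wells and -100% = median of positive control wells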
An asterisk follows results filed as active; ! = a repeat was not active.

SMILES | DUX4 txn inh
O=C(c1ccccn1)N1C[C@H]2[C@@H](c3ccccc31)[C@@H](CO)N2CC1CCCC1 | 1
CCC(=O)N1[C@H](CO)[C@@H](c2ccccc2)C12CN(Cc1cccnc1)C2 | 17
O=C(O)[C@@H]1[C@@H](CO)[C@@H]2Cn3c(ccc(-c4cncnc4)c3=O)[C@@H]2N1C(=O)C1CCCC1 | 4
O=C(Nc1ccccc1)[C@H]1[C@H](CO)[C@H]2Cn3c(cccc3=O)[C@H]2N1CC1CCOCC1 | 11
COc1ccc2c3c([nH]c2c1)[C@@H](CO)N(Cc1ccc(Cl)cc1)CC31CCN(C(=O)CN(C)C)CC1 | 0
OC[C@@H]1[C@H](c2ccc(C#CC3(O)CCCC3)cc2)[C@H]2CN(Cc3ccncc3)CCCCN12 | 2
C[C@@H]1CN([C@@H](C)CO)C(=O)c2c(c3ccccc3n2C)-c2ccccc2CO[C@@H]1CN(C)C(=O)c1cc(Cl)cc(Cl)c1 | -42*
Cc1cccc(S(=O)(=O)N(C)C[C@H]2OCc3ccccc3-c3c(n(C)c4ccccc34)C(=O)N([C@H](C)CO)C[C@H]2C)c1 | -29*
O=C(C1CCOCC1)N1C[C@H]2[C@@H](c3ccccc31)[C@H](CO)N2C(=O)Cc1ccccc1 | 2
CN(C)CC(=O)N1[C@@H](CO)[C@@H](c2ccccc2)C12CN(C(=O)c1ccccc1)C2 | 6
OC[C@@H]1[C@@H](c2ccc(-c3cccc(F)c3)cc2)[C@@H]2CN(Cc3cncnc3)CCCCN12 | 27
COc1ccc2c3c(n(C)c2c1)[C@H](CO)NCC31CN(C(=O)c2ccc(F)cc2)C1 | -3
O=C(C1CCOCC1)N1C[C@@H]2N[C@H](C1)C2c1ccc(-c2cccc(F)c2)cc1 (stereo partly specified) | -8
CC[C@@H]1C/C=C\C[C@H](c2ccccc2)NC(=O)CCC(=O)N1 | 2
O=C(C1CCOCC1)N1CC[C@@H]2[C@H](CO)Nc3ccc(-c4ccc(F)cc4)cc3[C@@H]21 | -5
C[C@@H]1CN([C@@H](C)CO)C(=O)c2ccccc2-c2ccccc2CO[C@H]1CN(C)Cc1cccc(C(=O)O)c1 | 2
COc1ccccc1NC(=O)N[C@H]1C=C[C@H](CC(=O)NCc2ccc(Cl)c(Cl)c2)O[C@@H]1CO | -5
C[C@@H]1CN([C@H](C)CO)C(=O)c2cccc(NC(=O)C3CCCCC3)c2O[C@H]1CN(C)Cc1ccc(C(=O)Nc2ccccc2N)cc1 | -5
COCC#Cc1ccc([C@@H]2[C@@H](CO)N3CCCCN(C(=O)Nc4cc(F)ccc4F)C[C@@H]23)cc1 | -1
COc1ccc2c3c(n(C)c2c1)[C@H](CO)N(S(C)(=O)=O)CC31CCN(C(=O)CN(C)C)CC1 | 18
C[C@@H]1CC=CC[C@@H](c2cccc(Cl)c2)NC(=O)[C@H](C)N(C)C(=O)c2ccccc2O1 (mixture of isomers) | 2
CCCC(=O)N1CC2(CN(C(C)=O)C2)c2c(n(C)c3cc(OC)ccc23)[C@@H]1CO | 7
CC=Cc1ccc2n(c1=O)C[C@H]1[C@H](CO)[C@@H](C(=O)NCCC)[C@@H]2N1Cc1ccccc1 (mixture of isomers) | 4
COc1ccc2c3c(n(C)c2c1)[C@@H](CO)NCC31CCN(C(=O)CC2CC2)CC1 | 12
O=C(Cc1ccccc1)N1CC[C@H]2[C@H](CO)Nc3ccc(C#Cc4ccccc4)cc3[C@H]21 | 9
SMILES | DUX4 txn inh
N#Cc1ccc(-c2ccc(C3[C@@H]4CN(C(=O)C5CCCCC5)C[C@H]3N4)cc2)cc1 (stereo partly specified) | -52*!
O=C(Nc1ccc(F)cc1)N1CCCCN2[C@H](C1)[C@H](c1ccc(C#CC3CC3)cc1)[C@@H]2CO | 24
N#Cc1ccc(-c2ccc([C@H]3[C@@H](CO)N4CCCCN(C(=O)Nc5ccc(F)cc5)C[C@H]34)cc2)cc1 | -39*
CCNC(=O)C[C@H]1CC[C@H]2[C@@H](COC[C@@H](O)CN2Cc2ccncc2)O1 | 12
O=C(CN1CCOCC1)N1CCCCN2[C@H](C1)[C@@H](c1ccc(/C=C/c3ccccc3)cc1)[C@@H]2CO | -7
C[C@H]1CN([C@@H](C)CO)C(=O)c2c(c3ccccc3n2C)-c2ccccc2CO[C@H]1CN(C)S(=O)(=O)CC(F)(F)F | -10
O=C(c1ccncc1)N1CC2(C1)[C@H](c1ccccc1)[C@@H](CO)N2CC1CCOCC1 | 6
CN1c2ccc(-c3ccc(F)cc3)cc2[C@@H]2[C@@H](CCN2C(=O)CC2CC2)[C@H]1CO | 1
COc1ccc(C[C@H]2CCn3cc(nn3)COC[C@@H](Cc3ccccc3)NC2=O)cc1 | 3
OC[C@H]1[C@@H](c2ccc(C#Cc3cccnc3)cc2)[C@@H]2CN(Cc3ccccc3F)CCCCN12 | -51*
C[C@@H]1CN([C@@H](C)CO)C(=O)c2cc(C3=CCCC3)cnc2O[C@H]1CN(C)Cc1cccc(F)c1 | -3
O=C(C1CC1)N1CCCCN2[C@H](CO)[C@@H](c3ccc(-c4cccc(F)c4)cc3)[C@@H]2C1 | -23*
COCC(=O)Nc1ccc2c(c1)OC[C@H](C)N(Cc1ccncc1)C[C@H](C)[C@@H](OC)CN(C)C2=O | 11
O=C(C1CCCCC1)N1CC2(C1)[C@H](c1ccccc1)[C@@H](CO)N2Cc1ccc(Cl)cc1 | -51*
C/C=C/c1ccc([C@@H]2[C@@H](CO)N3CCCCN(S(=O)(=O)c4cccc(C)c4)C[C@H]23)cc1 | -17*
Cn1cnc(S(=O)(=O)N2CCCCN3[C@H](C2)[C@H](c2ccc(-c4cccc(F)c4)cc2)[C@@H]3CO)c1 | 9
N#Cc1ccc(-c2ccc([C@H]3[C@H]4CN(C(=O)Nc5ccc(F)cc5)CCCCN4[C@H]3CO)cc2)cc1 | 39
O=C(NCCc1ccccc1)[C@H]1N[C@H]2c3ccc(-c4ccccc4)c(=O)n3C[C@H]2[C@@H]1CO | 5
Cc1cccc(S(=O)(=O)N2CCCCN3[C@@H](CO)[C@H](c4ccc(C#C[C@@H](C)O)cc4)[C@@H]3C2)c1 | -26*
COc1cccc(CN2CCCCN3[C@H](C2)[C@@H](c2ccc(C#Cc4cccnc4)cc2)[C@@H]3CO)c1 | -17*
O=C(Nc1cccc(F)c1)N1CCCCN2[C@H](C1)[C@@H](c1ccc(-c3ccncc3)cc1)[C@@H]2CO | 7
COc1ccc2c3c(n(C)c2c1)[C@@H](CO)N(C(=O)Nc1ccccc1F)CC31CN(C)C1 | 0
CC(=O)N1CC(=O)N2[C@H](CO)[C@@H](c3ccc(C#Cc4cccnc4)cc3)[C@H]2C1 | 0
O=S(=O)(c1cccs1)N1CCCCN2[C@H](CO)[C@@H](c3ccc(Br)cc3)[C@H]2C1 | -9
COc1cccc(NC(=O)N2CC(=O)N3[C@H](CO)[C@@H](c4ccc(C#CC5CCCCC5)cc4)[C@H]3C2)c1 | -7
COc1ccccc1NC(=O)N[C@@H]1C=C[C@H](CC(=O)N[C@@H](C)c2ccccc2)O[C@@H]1CO | 0
